Results filed as inconclusive are left out. Unmarked numbers belong to inactive results. The source made the active and inactive calls. Calls follow the shape of the dose curve; as a rule, active = well fitted inhibition curve with a large enough effect; inconclusive = small, poorly fitted or top-dose-only effect; inactive = flat fitted curve, though single readings scatter.
Potency is read from the fitted curve at half-maximal effect.

The target in the experiment is Luciferin 4-monooxygenase (Photinus pyralis) (UniProt P08659). The experiment in a line: Biochemical firefly luciferase enzyme assay for NPC (AID 624030). Also: nearly all actives have a fitted effect of over 70% in size.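 As to activity change, negative = inhibition: 0% = DMSO and -100% = full luciferase inhibition by PTC124 control.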 Conditions: purified P. pyralis luciferase, luminescence, 5 min; series mostly up to 58.6 µM; activity change, negative = inhibition: at the top concentration. From the text: Charcot-Marie-Tooth-Association [CMTA] National Center for Advancing Translational Sciences [NCATS] Charcot-Marie-Tooth (CMT) disease was first characterized by Jean-Martin Charcot and Pierre Marie in France and, independently, by Howard Henry Tooth in England in 1886. CMT is one of the most common inherited neurological diseases, affecting approximately 1 in 2,500 Americans. […] The most prevalent type of CMT is known as CMT1A and caused by a duplication of the PMP22 gene which leads to over-expression of this protein. PMP22 is a glycosylated intrinsic membrane protein accounting for 2-5% of the myelin protein content, and its over-expression results in demyelination and subsequently axonal loss. A pair of cellular transcription-based assays was developed in the S16 rat Schwann cell lines (Hai, M., et al., 2002) stably transfected with orthogonal reporters - firefly luciferase (Fluc) and beta-lactamase (beta-Lac) - whose expression is driven by an intronic regulatory element of the PMP22 gene (Jones, E.A., et al., 2011) to recapitulate endogenous expression of PMP22. A comprehensive library of approved drugs, the NCGC Pharmaceutical Collection (Huang, R., et al., 2011), was screened in the cross-validating platform of the orthogonal reporter assays to identify drug modulators inhibitory towards PMP22 expression. A set of counter-screens was devised to address non-specific activity of the library. An ATP-dependent CellTiter-Glo assay (developed by Promega Corp) was utilized to control cell viability. In addition, biochemical Fluc enzyme assay was performed to assess direct inhibition of the Fluc enzymatic activity. References Hai, M., Muja, N., DeVries, G.H., Quarles, R.H. and Patel, P.I. Comparative analysis of Schwann cell lines as model systems for myelin gene transcription studies. J Neurosci Res, 2002. 69(4): pp 497-508 Huang, R., Southall, N., Wang, Y., Yasgar A., Shinn P., Jadhav, A. , Nguyen, D.-T. and Austin, C.P., The NCGC pharmaceutical collection: a comprehensive resource of clinically approved drugs enabling repurposing and chemical genomics. Sci Transl Med, 2011. 3(80): p. 80ps16.
Luciferin 4-monooxygenase (Photinus pyralis), sequence (P08659 whole entry, looked up): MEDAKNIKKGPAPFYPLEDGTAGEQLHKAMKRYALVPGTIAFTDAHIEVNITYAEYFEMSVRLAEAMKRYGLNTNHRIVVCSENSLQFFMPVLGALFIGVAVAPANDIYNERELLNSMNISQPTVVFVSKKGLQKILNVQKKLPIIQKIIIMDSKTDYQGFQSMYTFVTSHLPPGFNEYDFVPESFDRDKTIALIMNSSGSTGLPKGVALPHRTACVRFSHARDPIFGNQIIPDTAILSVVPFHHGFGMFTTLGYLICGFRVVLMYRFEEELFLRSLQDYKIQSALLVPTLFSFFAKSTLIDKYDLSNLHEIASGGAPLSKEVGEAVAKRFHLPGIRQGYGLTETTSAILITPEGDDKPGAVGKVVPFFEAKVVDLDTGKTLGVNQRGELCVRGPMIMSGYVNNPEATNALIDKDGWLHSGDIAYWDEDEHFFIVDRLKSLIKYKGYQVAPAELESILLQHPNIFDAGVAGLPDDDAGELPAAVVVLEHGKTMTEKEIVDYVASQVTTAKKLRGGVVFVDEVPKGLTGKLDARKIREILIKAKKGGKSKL
Compounds were transferred to the plates in 23nl, and one microliter/well luciferase enzyme-buffer solution (10 nM P. pyralis luciferase and 50 mM Tris Acetate final concentrations) was dispensed yielding a final reaction volume of […]. Luciferase luminescence was measured by a ViewLux plate reader within 5 minutes of enzyme-buffer addition. The % activity was determined by normalizing to the average readings of PTC124 (a positive control) relative to DMSO (0% Activity). The concentration-effect curves were then classified based on curve quality (r2), response magnitude and degree of measured activity.
`O=c1[nH]c(=O)n(C2CCCO2)cc1F` (stereo not drawn): the “activity change, negative = inhibition” value was -1.25%. Take `COc1cc(C(=O)NS(=O)(=O)c2ccccc2C)ccc1Cc1cn(C)c2ccc(NC(=O)OC3CCCC3)cc12`: the Potency was 16.1 µM (active). In the case of `CC1(C)O[C@@H]2C[C@@H]3[C@H]4C[C@@H](F)C5=CC(=O)C=C[C@]5(C)[C@@]4(F)[C@@H](O)C[C@]3(C)[C@]2(C(=O)CO)O1`, the “activity change, negative = inhibition” value is 4.47%. On the same count and under the same terms, the same measure for `CC=CC1=C(C(=O)O)N2C(=O)[C@H](NC(=O)[C@H](N)c3ccc(O)cc3)[C@@H]2SC1`: -5.95%. As to `CC(=O)SC[C@@H](C)C(=O)N1CCC[C@H]1C(=O)N[C@@H](Cc1ccccc1)C(=O)O`, the “activity change, negative = inhibition” value was 0.43%.

In the case of `COc1c(N2C[C@@H]3CCCN[C@H]3C2)c(F)cc2c(=O)c(C(=O)O)cn(C3CC3)c12`, the Potency entry was “inactive”.

As for `Nc1ccn([C@@H]2CS[C@H](CO)O2)c(=O)n1`, the Potency result was “inactive”. As to `C=C1C(=CC=C2CCC[C@]3(C)[C@@H]([C@H](C)C=C[C@H](C)C(C)C)CC[C@@H]23)C[C@@H](O)C[C@@H]1O`, the “activity change, negative = inhibition” value is -7.67%. For `CCC1=C[C@@H]2CN(C1)Cc1c([nH]c3ccccc13)[C@@](C(=O)OC)(c1cc3c(cc1OC)N(C)[C@@H]1[C@@](O)(C(=O)OC)[C@H](OC(C)=O)[C@]4(CC)C=CCN5CC[C@]31[C@@H]54)C2`, the “activity change, negative = inhibition” value is 3.14%. As to `CN1c2cc(O)c(N=NC(N)=O)cc2CC1S(=O)(=O)O` (stereo not drawn), the “activity change, negative = inhibition” value was -8.25%. For the compound `C[C@H]1C[C@@H]2[C@@H]([C@@H](O)C[C@@]3(C)[C@H]2CC[C@]3(O)C(=O)CO)[C@@]2(C)C=CC(=O)C=C12`, the “activity change, negative = inhibition” value was 7.7% [at 24.9 µM].

In the case of `CC[C@H]1CN2CCc3cc(OC)c(OC)cc3[C@H]2C[C@@H]1C[C@@H]1NCCc2cc(OC)c(OC)cc21`, the “activity change, negative = inhibition” value is 3.61%. With `Nc1ccn([C@@H]2O[C@H](CO)[C@H](O)C2(F)F)c(=O)n1`, the “activity change, negative = inhibition” value is 5.09%.

For `CC(C)(C)NC(=O)[C@H]1CN(Cc2cccnc2)CCN1C[C@@H](O)C[C@@H](Cc1ccccc1)C(=O)N[C@H]1c2ccccc2C[C@H]1O`, the “activity change, negative = inhibition” value is -1.02%.

On to `COC(=O)C1=C(C)NC(C)=C(C(=O)OCCN2CCN(C(c3ccccc3)c3ccccc3)CC2)C1c1cccc([N+](=O)[O-])c1` (stereo not drawn), for which the “activity change, negative = inhibition” value is 5.11%.

In the case of `COC(=O)C[C@](O)(CCCC(C)(C)O)C(=O)O[C@@H]1C(OC)=C[C@]23CCCN2CCc2cc4c(cc2[C@H]13)OCO4`, the “activity change, negative = inhibition” value is 0.85%. Regarding `O=C(O)CO.[NH2-].[NH2-].[Pt+2]`, the “activity change, negative = inhibition” value was 0.0482%. As for `Cc1nc2ccc(CN(C)c3ccc(C(=O)N[C@@H](CCC(=O)O)C(=O)O)s3)cc2c(=O)[nH]1`, the “activity change, negative = inhibition” value is -5.77%.

The record behind these values is PubChem BioAssay (NCATS).
